TROY NFkB inh = TROY signaling inhibition; inhibition, % at 10 µM; AID 1347056; Q293 LMP1-TROYcd NF-kB luciferase reporter, 4 h; hit rate 0.98% among 360,000;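 active = compounds whose plate-normalised and pattern-corrected inhibition of the luciferase reporter signal at the single screening dose is 50% or more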
LGR2 inh = inhibitors of bursicon-induced Drosophila LGR2 receptor cAMP signaling. HEK293 LGR2, CRE-luciferase, bursicon-stimulated, 4 h. inhibition, % at 9.99 µM. hit rate 0.35% among 380,000. AID 720647;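 active = drop in luminescence signal, shown as inhibition above about 50% in the replicate tests, limit read from the data, passing the limit was not always enough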;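 also: agonist challenge used bursicon conditioned medium at about half maximal strength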
HSP90 refold inh = inhibitors of HSP90 luciferase refolding in rabbit reticulocyte lysate. luciferase refolding luminescence, 3 h. inhibition, % at 5.6 µM. hit rate 0.91% among 290,000. AID 1789;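 active = inhibition above the screen-wide mean plus 3 SD, computed separately per campaign, cut at about 16% in these data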;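 also: inhibitors lower the luminescence because luciferase stays unfolded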
TWEAK-Fn14 inh = blocks TWEAK-Fn14 interaction in a reporter cell assay; TWEAK-stimulated Fn14 reporter cells, luciferase luminescence, 8 h; AID 1159606; inhibition, % at 10 µM; hit rate 2% among 360,000; in the data active = inhibition above about 50%
Each line names hits and unclear results; the compound was inactive in the other large screens. Only some compounds are listed: those with a hit (about 2.2% of all), similar ones and a draw of the others.

CO[C@H]1CN(C)C(=O)c2ccc(NC(=O)NC(C)C)cc2OC[C@@H](C)N(C(=O)CN(C)C)C[C@@H]1C	none (no result: TROY NFkB inh, HSP90 refold inh, TWEAK-Fn14 inh)
CCN(CC)c1ccc(C(=C2C=CC(=[N+](CC)CC)C=C2)c2ccccc2)cc1	TROY NFkB inh 89, LGR2 inh 105, TWEAK-Fn14 inh 107 (no result: HSP90 refold inh)
O=C(NCCc1ccccc1)C(c1cccs1)N(C(=O)c1csnn1)C1CC1 (stereo not drawn)	none (no result: LGR2 inh)
CCCCCCCC[n+]1cccc(C(=O)N(CC)CC)c1	none (no result: LGR2 inh)
N#C/C(N=Nc1ccccc1O)=N\Nc1ccccc1O	TWEAK-Fn14 inh 88 (no result: HSP90 refold inh)
CC(=O)Nc1ccc(Sc2ncnc3scc(-c4ccccc4)c23)cc1	TWEAK-Fn14 inh 62
O=C1CN(C(=O)Cn2ncc(Cl)c(Cl)c2=O)c2ccccc2N1	TROY NFkB inh 70, LGR2 inh 105, TWEAK-Fn14 inh 94
Cc1c(C(=O)Oc2cccc3ccccc23)cnn1-c1ccccc1	TROY NFkB inh 82, TWEAK-Fn14 inh 73
Cc1ccc(-c2cc(C(=O)Nc3ccc(S(=O)(=O)Nc4cc(C)on4)cc3)c3ccccc3n2)c(C)c1	none (no result: LGR2 inh)
Cc1ccc(-c2cnc3c(c2)C(=O)N([C@H](C)CO)C[C@@H](C)[C@@H](CN(C)CC2CCCC2)O3)cc1	none (no result: TROY NFkB inh, HSP90 refold inh, TWEAK-Fn14 inh)
Clc1ccccc1-c1nc2ccccc2c2nc3ccccc3n12	TROY NFkB inh 57
C=C1C(=O)OC2C1CCC(C)=C1C(=O)C3OC3(C)C12 (stereo not drawn)	LGR2 inh 99, TWEAK-Fn14 inh 95 (no result: HSP90 refold inh)
N#C/C(=C\c1coc2ccccc2c1=O)C(N)=S	none
Cc1cc(C)nc(Nc2nc(C(N)Cc3ccc(C(F)(F)F)cc3)cs2)n1 (stereo not drawn)	none (no result: HSP90 refold inh)
O=C(CCCN1C(=O)/C(=C/c2cccs2)SC1=S)NNC(=O)c1ccncc1	none
CC1Oc2ccccc2C=C1/C=N/NC(=O)[C@@H](C)NC(=O)OC(C)(C)C (stereo partly drawn)	TROY NFkB inh 66
COc1ccc(-c2nc3ccccc3nc2-c2ccccc2)cc1	none
O=C(Nc1ccc(Br)c(C(F)(F)F)c1)c1ccc(C(F)(F)F)cc1	TWEAK-Fn14 inh 63
Cc1ccccc1NC(=O)c1cnc2ccccn2c1=O	TWEAK-Fn14 inh 83 (no result: LGR2 inh)
Cc1ccc(C)c(N2CCN(C(=O)Nc3ccc4c(c3)N(C)C(=O)CS4)CC2)c1	TWEAK-Fn14 inh 52
COc1ccc(C=CC(=O)c2ccc3cc(OC)c(OC)cc3c2)cc1OC	TWEAK-Fn14 inh 67 (no result: HSP90 refold inh)
CC(C)c1nnc(NC(=O)CCS(=O)(=O)c2ccccc2)s1	none
Cc1ccc(C(=O)COC(=O)c2cnccn2)cc1	none (no result: LGR2 inh)
CO[C@@H]1CN(C)C(=O)c2cc(NC(=O)NC(C)C)ccc2OC[C@H](C)N(Cc2ccccn2)C[C@@H]1C	none (no result: TROY NFkB inh, HSP90 refold inh, TWEAK-Fn14 inh)
Cc1cccc(C(=O)n2c(=S)nc3ccccn32)c1	TWEAK-Fn14 inh 77 (no result: LGR2 inh)
Cc1cccc(C(=O)O/N=C(\N)c2ccc(Cl)cc2)c1	none
Cc1ccc2nsnc2c1NS(=O)(=O)c1c(C)ccc2nsnc12	none (no result: LGR2 inh)
Cc1cc(C)c(C(CC(=O)c2cccs2)C(C#N)C#N)c(C)c1 (stereo not drawn)	TWEAK-Fn14 inh 66 (no result: LGR2 inh)
O=C(NCc1ccncc1)C(=O)Nc1nc(C23CC4CC(CC(C4)C2)C3)cs1	TROY NFkB inh 57, TWEAK-Fn14 inh 76
COc1cccc(S(=O)(=O)NCc2ccc(C(=O)Nc3cccc(Cl)c3)cc2)c1	TWEAK-Fn14 inh 60 (no result: LGR2 inh)
O=C(CCCN1C(=O)/C(=C/c2cccs2)SC1=S)NNC(=O)c1ccccc1O	none
COc1ccc(S(=O)(=O)Nc2ccc3c(c2)C(=O)N([C@@H](C)CO)C[C@H](C)[C@@H](CN(C)S(=O)(=O)c2cn(C)cn2)OCCCC[C@H](C)O3)cc1	none (no result: TROY NFkB inh, HSP90 refold inh, TWEAK-Fn14 inh)
COC(=O)c1cc(NC(=O)Nc2ccccc2)ccc1Cl	none
COc1ccccc1NC(=O)COC(=O)C1CC(=O)N(c2ccc3c(c2)OCCO3)C1 (stereo not drawn)	TWEAK-Fn14 inh 64.1 (no result: HSP90 refold inh)
C[C@@H](NC(=O)C[C@H]1CC[C@H](NC(=O)Cc2ccccn2)[C@H](CO)O1)c1ccccc1	none (no result: TROY NFkB inh, HSP90 refold inh, TWEAK-Fn14 inh)
C[C@@H]1CN([C@@H](C)CO)C(=O)c2cc(C#CC3(O)CCCC3)cnc2O[C@H]1CN(C)C(=O)Cc1ccncc1	none (no result: TROY NFkB inh, HSP90 refold inh, TWEAK-Fn14 inh)
O=C1c2cccc(NCCNCCO)c2C(=O)c2cccc(NCCNCCO)c21	LGR2 inh 92 (no result: HSP90 refold inh)
COc1ccc(CCNC(=O)c2cc3c(=O)n4cccc(C)c4nc3n(Cc3ccco3)c2=N)cc1OC	TWEAK-Fn14 inh 87
CN(C)S(=O)(=O)Oc1cccc(C(=O)Nc2ccc(Cl)c(Cl)c2)c1	TWEAK-Fn14 inh 80 (no result: LGR2 inh)
C[C@H](CO)N1C[C@H](C)[C@H](CN(C)CC2CCCC2)OCc2cnnn2CCCC1=O	none (no result: TROY NFkB inh, HSP90 refold inh, TWEAK-Fn14 inh)
